In all, about 5,500 compounds went through this assay and about 2,000 (36%) were called active. About 18% were inconclusive and are not listed. Cut-off read from the data, not from the text of the source: active = normalized growth mostly below about 0.91 (no sharp cut-off); inconclusive = no clear call, values can overlap the other calls; inactive = mostly above about 0.92. The list shows a part of the results. Where a SMILES comes first, the peptide text is derived from it. Bridges are numbered along the chain shown (N, C = ends). [ ]: non-standard residue; d: D form. The star is where a group is joined. Heptanoyl(6-Me) = CC(C)CCCCC(=O)*; Dab = NCC[CH](N)C(=O)O
Assay: chemical genetic growth profiling, strain panel (AID 1159580);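 note: tested at 20 µM; growth read once vehicle control cultures reached saturation at 30 °C; 1 = growth at the plate median or of vehicle wells; lower values mean less growth of the strain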
Details: S. cerevisiae deletion strains, growth OD

Measured: normalized growth

CCC(C)C1NC(=O)C(CCN)NC(=O)C(NC(=O)C(CCN)NC(=O)C(NC(=O)C(CCN)NC(=O)CCCCC(C)C)C(C)O)CCNC(=O)C(C(C)O)NC(=O)C(CCN)NC(=O)C(CCN)NC(=O)C(C(C)CC)NC1=O (configuration not stated) ({Heptanoyl(6-Me)}-[Dab]T[Dab][Dab][Dab]II[Dab][Dab]T; lactam 4-C; configuration not given here)
inactive: locus YHR030C, strain SLT2, stronger effect = lower value 0.976 | locus YJL095W, strain BCK1, stronger effect = lower value 0.985 | locus YJR066W, strain TOR1, stronger effect = lower value 0.95 | locus YLR113W, strain HOG1, stronger effect = lower value 0.967 | locus YNL183C, strain NPR1, stronger effect = lower value 0.944 | locus YOR231W, strain MKK1, stronger effect = lower value 0.971 | locus YPL256C, strain CLN2, stronger effect = lower value 0.973
